This is one part of a sample in which hits are shown more often than they occur.
TbREL1 primary: TbREL1 inhibition, primary screen. P86926. inhibition, % at 9.66 µM. AID 1117264. 0.49% of 89,000 active. TbREL1 RNA ligation, FRET fluorescence;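 active = inhibition above the mean inhibition across all screened compounds plus 3 SD, cut at about 11% in these data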;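 also: 0% = plate median of test wells and 100% = NSC42067 control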
Target sequence (P86926 whole entry, looked up): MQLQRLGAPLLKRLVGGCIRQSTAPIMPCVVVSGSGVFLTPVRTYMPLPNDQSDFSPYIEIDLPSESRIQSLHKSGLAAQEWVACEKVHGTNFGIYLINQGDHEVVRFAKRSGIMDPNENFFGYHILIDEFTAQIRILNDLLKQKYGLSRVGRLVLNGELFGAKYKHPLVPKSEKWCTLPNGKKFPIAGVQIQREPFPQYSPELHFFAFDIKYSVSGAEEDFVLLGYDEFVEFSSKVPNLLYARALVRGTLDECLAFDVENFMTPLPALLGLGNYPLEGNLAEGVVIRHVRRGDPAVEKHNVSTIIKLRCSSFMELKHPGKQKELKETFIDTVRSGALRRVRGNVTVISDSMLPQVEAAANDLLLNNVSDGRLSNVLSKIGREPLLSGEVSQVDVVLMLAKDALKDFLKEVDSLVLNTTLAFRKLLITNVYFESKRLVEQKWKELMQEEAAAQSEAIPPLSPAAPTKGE
TbREL1 conf: TbREL1 inhibition, confirmation | shares compounds with TbREL1 primary | 37% of 390 active | inhibition, % at 9.66 µM | TbREL1 RNA ligation, FRET fluorescence;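 active = mean inhibition across replicates above a set limit taken from the earlier primary screen, cut at about 11% in these data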;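 also: 0% = REL1 with substrate and DMSO and 100% = REL1 plus control inhibitor NSC42067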
The depositor's hits bear a star; ! = a repeat was not active.

SMILES	TbREL1 primary	others
CC(C)CCN(C)C1CCN(C(=O)Nc2ccc(Cl)cc2)CC1	3
COc1ccc(CNC(=O)C2CCCN(c3nc4ccccc4o3)C2)cc1 (stereo not drawn)	1
COc1ccc(-n2c(COc3ccc(Cl)cc3)nnc2SCC(=O)c2ccc(-c3ccccc3)cc2)cc1	-3
Oc1ccc(CCc2c(F)cccc2F)c2cccnc12	-7
CCc1ccccc1N=Nc1c(N)[nH]n(-c2ccccc2)c1=O	3
O=C(CN1CCC(NC(=O)Nc2ccc(Cl)cc2)CC1)Nc1ccc2c(c1)OCCO2	-3
O=S(=O)(c1cc(Cl)cc(Cl)c1)N1CCN(c2nc(-c3cccs3)nc3ccccc23)CC1	12*	TbREL1 conf=6
Cc1cccc(NC(=O)C2CCCN2S(=O)(=O)c2cccnc2)c1C (stereo not drawn)	2
O=C(Nc1nccs1)c1ccccn1	15*	TbREL1 conf=5
O=C(Nc1ccc(F)cc1)N1CCCN(c2ccc(C(F)(F)F)cn2)CC1	25*	TbREL1 conf=0
CC1(c2nnnn2C2CCCCC2)CSCC(=O)N1CCc1ccc(O)cc1 (stereo not drawn)	-3
O=C(NCCc1ccccc1)OCc1cn(-c2c(F)cccc2F)nn1	5
Nn1c(SCC(=O)Nc2ccc(OCc3ccccc3)cc2)nnc1-c1cc(-c2ccc(Cl)cc2)n[nH]1	3
COc1ccc(CNCC#Cc2ccccc2)cc1	6
COC(=O)C1CN(CC(C)C)CCS(=O)(=O)N1Cc1cccc(Cl)c1 (stereo not drawn)	0
Nc1ccc2oc(=O)c3ccccc3c2c1	-2
COC(=O)C1=C(C)N(Cc2cccc(C(F)(F)F)c2)C(=NCc2cc(OC)c(OC)c(OC)c2)NC1c1ccccc1C(F)(F)F (stereo not drawn)	14*	TbREL1 conf=19*
O=C(c1cc2ccccc2o1)N1CCN=C1SCc1cccc(F)c1	0
CCCSc1nnc(NC(=O)CSc2sc3c(O)cc(=O)[nH]c3c2C#N)s1	27*	TbREL1 conf=16*
Cc1nnc(SCC(=O)NC2CCCc3c2cnn3-c2ccc(F)cc2F)o1 (stereo not drawn)	-1
CCn1c(COc2cc(C)ccc2C(C)C)nnc1SCC(=O)Nc1nccs1	12*	TbREL1 conf=7
CN(C(=O)c1ccccc1C(=O)OCC(=O)c1ccc(F)cc1)c1ccccc1	-1
COc1ccc(/C=N/Nc2nc(-c3ccc(Cl)cc3)cc(C(F)(F)F)n2)cc1OC	-2
CCN(C(=O)CN1CCN(c2nc(-c3ccccc3)cs2)CC1)c1ccccc1C	-8
CC1=NN(c2ccccc2)C(=O)/C1=C\c1cc(C)n(C)c1C	-10
SMILES	TbREL1 primary	others
CCC(C)CNC(=O)c1cn(C(C)c2ccccc2)nn1 (stereo not drawn)	-1
c1nc(NCC2CC2)c2cc(-c3ccc4c(c3)OCO4)ccc2n1	2
O=C(O)C1CC=CCC1C(=O)Nc1cc(Cl)ccc1Cl (stereo not drawn)	1
Cc1onc(-c2ccccc2)c1C(=O)N(Cc1ccccn1)Cc1ccccn1	11*	TbREL1 conf=4
Cc1nc2c(C(=O)N3CCCC3)cnn2c(C)c1Cc1c(F)cccc1Cl	7
Cc1c(C(=O)NCc2ccccc2C(F)(F)F)sc(=O)n1Cc1ccc2c(c1)OCO2	-2
CCCC1CCC2(CC1)CCC2OC(=O)Nc1cc(C)cc(C)c1 (stereo not drawn)	0
O=C(O)CCC(=O)CCC(=O)c1ccccc1	7
COc1cc(N=c2ssnc2Cl)c(OC)cc1Cl	2
O=C(OCCOc1ccc(Br)cc1)c1cnccn1	-2
Cc1ccc(NC(=O)CN2CCN(c3nc(-c4ccccc4)cs3)CC2)cc1C	-2
CC(C)(C)c1ccc(-c2nnc3n2N=C(c2ccc(-c4ccccc4)cc2)CS3)cc1	0
COC(=O)c1cnn2c(C)c(Cc3cccc(F)c3)c(C)nc12	16*	TbREL1 conf=2
COc1ccc(CNC(=O)OC2CC3CC2[C@H]2CCCCN2C3)cc1 (stereo partly drawn)	-2
CCCCN1CCS(=O)(=O)N(Cc2ccc(Cl)cc2)C(C(=O)OC)C1 (stereo not drawn)	2
C=CCn1c(SCC(N)=O)nnc1-c1ccc(C)cc1	1
CCN=C1NC(c2ccc(C(F)(F)F)cc2)C(C(=O)OC)=C(C)N1Cc1cccc(C(F)(F)F)c1 (stereo not drawn)	7
C[C@H]1CCC[C@H](O)CC(=O)c2c(O)cc(O)cc2CC(=O)O1	-2
CC(NCC(O)COc1ccc2ccccc2c1)c1ccccc1 (stereo not drawn)	14*	TbREL1 conf=14*
Cc1cc(C(N)=O)c2ccccc2n1	4
C[C@H]1[C@H](NC(=O)c2cccc(C(F)(F)F)c2)CC[C@@]23CCCN2C(=O)CCC[C@@H]13	-5
CCOC(=O)CNC(=O)C(Cc1ccc2c(c1)OCO2)NC(C)=O (stereo not drawn)	-1
Nc1ccc2c(c1)C(=O)C(=O)c1ccccc1-2	61*	TbREL1 conf=87*
O=c1cc(CN2CCCc3ccccc32)nc2sccn12	3
